This is a sample that favours compounds with a hit; in the whole collection about 2.2% have one here.
NPR1 activator = GC-A stimulated cGMP production enhancers – HEK293 GC-A cells, cGMP TR-FRET, EC30 ANP, primary screen; Atrial natriuretic peptide receptor 1 (Homo sapiens), P16066; AID 1671463, 2021; actives 0.14% (n = 370,000); activation, % at 10 µM; 0% at EC30 ANP, 100% saturating ANP; in the data active = activation above about 40%
proKLK7 act = proKLK7 zymogen activators, primary screen, biochemical, fluorescence intensity | purified proKLK7, EDANS-DABCYL substrate fluorescence; 100% is mature enzyme control, 0% vehicle | AID 652039, 2013 | activation, % at 7 µM | actives 0.9% (n = 370,000) | Kallikrein-7 (Homo sapiens), P49862;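 active = activation above the mean of all tested compounds plus 3 SD, computed per campaign excluding outliers beyond control limits, cut at about 13% in these data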
ADAM10 inh = human ADAM10 inhibitors, primary screen, biochemical, QFRET, HTS; inhibition, % at 7 µM; Disintegrin and metalloproteinase domain-containing protein 10 (Homo sapiens), O14672; actives 0.62% (n = 370,000); recombinant ADAM10, EDANS/DABCYL FRET peptide cleavage, 3 h;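 active = inhibition above a per-campaign cutoff equal to the mean of compounds falling between control-based bounds plus 3 SD, cut at about 20% in these data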;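 note: 0% = DMSO wells while the 100% control is not disclosed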
ADAM17 inh = ADAM17 inhibitors, primary screen, biochemical, QFRET; Disintegrin and metalloproteinase domain-containing protein 17 (Homo sapiens), P78536; recombinant ADAM17, EDANS/DABCYL FRET peptide cleavage; inhibition, % at 6.95 µM; actives 0.83% (n = 370,000);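 active = inhibition above the mean of compounds lying between control limits plus 3 SD, set per campaign, cut at about 8.5% in these data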;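 note: 0% = DMSO-only wells as the low control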
NPR2 activator = human GC-B receptor activators, primary screen, HEK293 GC-B cells, cGMP TR-FRET, EC30 CNP | Atrial natriuretic peptide receptor 2 (Homo sapiens), P20594 | 0% at EC30 CNP, 100% saturating CNP | AID 1920062, 2024 | actives 0.11% (n = 370,000) | activation, % at 10 µM;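 active = activation at 10 µM reaching about 35% in either raw or pattern-adjusted values, limit read from the data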
KLK7 act conf = proKLK7 zymogen activators, confirmation, biochemical, fluorescence intensity, triplicate. shares compounds with proKLK7 act. purified proKLK7, EDANS-DABCYL substrate fluorescence; scaled: vehicle 0, mature enzyme 100. activation, % at 7 µM. actives 68% (n = 3,200). AID 686949, 2013;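 active = activation, as change over the incubation, above the mean of all tested compounds plus 3 SD, cut at about 13% in these data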
EDANS interfere = EDANS-DABCYL substrate optical interference, artefact control for kallikrein-7 zymogen activator project, biochemical, fluorescence intensity, high throughput | shares compounds with proKLK7 act | no enzyme, 4 h; solvent 0%, active enzyme control 100% | activation, % at 7 µM | actives 80% (n = 3,200) | AID 686952, 2013;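 active = activation above the all-compound mean plus 3 SD, ignoring values outside control-based bounds, cut at about 4.8% in these data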;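 note: value is the 4 h activation minus the activation read at time zero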
EDANS interf = EDANS fluorescence interference in dose response, no enzyme. shares compounds with proKLK7 act. EDANS-DABCYL peptide fluorescence interference. EC50, µM. actives 20% (n = 250);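 active = compounds that raise the fluorescence signal in this interference counterscreen, with EC50 at or below 10 µM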;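 note: intact quenched peptide substrate alone read at 355 nm excitation and 520 nm emission; signal is fluorescence gain from T0 to T4 after four hours at room temperature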
* hit, by the source's call; i = inactive; . = no result shown.

SMILES	NPR1 activator	proKLK7 act	ADAM10 inh	ADAM17 inh	NPR2 activator	KLK7 act conf	EDANS interfere	others
O=S(=O)(c1ccc(-c2cn3ccccc3n2)cc1)N1CCOCC1	3	16*	i	i	1	19*	16*	EDANS interf=>70
COc1cc(Cn2c3ccc(NC(=O)CCc4ccc(O)cc4)cc3c(=O)n2C)ccc1F	-2	13*	i	-316	2	5	10*
COC(=O)[C@]12C[C@H](CC(=O)N3CCN(C(=O)C4CC4)CC3)C(=O)N(Cc3ccccc3)C1=C[C@H](COCc1ccccc1)O[C@@H]2C	-1	0	5	0	9	.	.
O=c1cc(C(F)(F)F)c2sc(N3CCCCC3)nc2[nH]1	2	38*	i	-370	-5	2	10*
Cc1nc2ccc(S(=O)(=O)NCC(=O)NCc3cccs3)cc2s1	1	0	-13	-4	0	.	.
CC(=O)Nc1cccc(C(=O)Oc2cccc(C)c2)c1O	1	40*	-43	-12	-4	48*	51*
CC(Nc1ccc(Br)cc1)C(=O)N/N=C/c1ccccc1OCc1ccccc1 (configuration not stated)	-3	0	1	-1	-2	.	.
Cc1ccc(S(=O)(=O)N2CCC(=O)N(C(COCc3ccccc3)Cc3ccccc3)CC2)cc1 (configuration not stated)	-1	0	-3	-2	-3	.	.
O=C(Cn1nnc(-c2ccncc2)n1)Nc1ccc(Cl)cc1	-1	0	8	4	-4	.	.
Cn1c(=O)c2cc(NC(=O)CCc3ccc4c(c3)OCO4)ccc2n1Cc1ccc(F)cc1	1	32*	i	-244	4	65*	72*
COc1ccc(/C=C/S(=O)(=O)NCc2ccc(F)cc2)c(CNC(=O)OC(C)(C)C)c1	-6	0	8	1	-3	.	.
c1ccc(C[n+]2cccc3c4ccccc4ccc32)cc1	5	16*	i	-308	2	22*	28*
CCn1c(COc2ccccc2C)nnc1SCC(=O)N1CCN(c2ccccc2)CC1	0	0	3	-3	5	.	.
C=CCc1c(C)[nH]c2c(OC)cccc2c1=S	-5	29*	-90	-42	-2	13*	18*
CCCCN(CC)Cc1c(O)ccc2c3c(c(=O)oc12)CCC3	-1	62*	i	i	3	68*	72*
CCCCC[n+]1cccc2c3ccccc3ccc21	14	26*	i	-347	-7	16*	17*
Cc1ccc2c(c1)c1c3n2CCN=C3CCC1	-5	30*	-65	-12	-1	3	9.7*
Cc1ccc2c(c1)C1CS(=O)(=O)N(C3CCCC3)C(=O)N1C2 (configuration not stated)	0	0	6	5	-3	.	.
CN(C)Cc1c(O)ccc2c3c(c(=O)oc12)CCCCC3	7	48*	i	i	8	57*	78*
CCOc1cc(C(c2c(C)[nH][nH]c2=O)c2c(C)[nH][nH]c2=O)cc([N+](=O)[O-])c1O	-10	0	-1	0	2	.	.
CCc1cccc2c(C(=O)CN3C(=O)NC4(CCc5ccccc54)C3=O)c[nH]c12 (configuration not stated)	-5	0	6	2	2	.	.
O=C(NC1CCCCN(Cc2ccc(Cl)cc2)C1=O)C1C2CC3CC(C2)CC1C3 (configuration not stated)	0	0	-1	-7	4	.	.
COCCNC(=O)Cc1c(C)c2cc3c(cc2oc1=O)OC(C)(C)CC3	7	13*	i	i	1	15*	10.0*	EDANS interf=>70
CCNc1nc(N)c(C(=C(C#N)C#N)c2ccccc2)s1	1	33*	i	i	7	139*	139*
CC(C)[C@H](NC(=O)[C@@H]1CSC2c3ccccc3C(=O)N21)C(=O)NCC1CCCO1 (some centres not stated)	1	0	-1	1	-2	.	.
SMILES	NPR1 activator	proKLK7 act	ADAM10 inh	ADAM17 inh	NPR2 activator	KLK7 act conf	EDANS interfere	others
COCCN(CCOC)Cc1c(O)ccc2c3c(c(=O)oc12)CCC3	-1	61*	i	i	-4	70*	74*
CN1C(=O)C2C(c3ccc(N(C)C)cc3)=NN(Cc3ccccc3)C2C1=O (configuration not stated)	0	24*	-45	-16	1	24*	32*
Oc1ccc2c(c1)OCC1(O)Cc3cc(O)c(O)cc3C21 (configuration not stated)	0	16*	-33	-7	0	58*	57*
O=C1[C@@H]2[C@H](C(=O)N1C[C@@H](COCc1ccccc1)Oc1cccc3c1S(=O)(=O)N(CCc1ccc(F)cc1)C[C@H](COCc1ccccc1)O3)[C@@H]1C=C[C@H]2C1	-4	0	-3	0	5	.	.
CCOC(=O)C(=O)Cc1nc(OCc2ccccc2)cc(OCc2ccccc2)n1	-1	0	-3	-3	-2	.	.
COc1ccc(OC)c(/C=C/C(=O)N(C)CC(=O)Nc2ccc(C)cc2)c1	2	27*	i	-362	0	64*	68*
COc1ccc(OC)c(/C=C/C(=O)N(C)CC(=O)Nc2cc(C)ccc2C)c1	6	21*	i	-252	1	1	8.4*
O=C(CN1C(=O)CSc2ccc(S(=O)(=O)N3CCOCC3)cc21)NCCCN1CCCCC1	0	0	-24	-3	1	.	.
CCOP(=O)(OCC)c1nc(-c2cccc3ccccc23)oc1N1CCOCC1	-4	63*	i	i	-3	63*	58*
CCc1c(C)c2ccc(O)c(CN(C)C)c2oc1=O	6	56*	i	i	1	65*	65*
C[C@H]1C2CC(OC(=O)Nc3ccc(F)cc3)C(C2)[C@H]2CCCCN21 (some centres not stated)	0	0	-16	-9	3	.	.
O=C(OCC#CCSc1nnc(-c2cccc3ccccc23)o1)C1CCC1	2	.	-41	-9	1	.	.
NC(=O)c1c(N)[nH]c(C(=O)c2ccccc2)c1-c1ccccc1	-1	0	0	5	0	.	.
COc1cc([N+](=O)[O-])cc(/C=N/NC(=O)C(C)Nc2cccc(C)c2)c1O (configuration not stated)	1	0	3	2	0	.	.
CCCn1c(NCc2ccccc2NS(=O)(=O)c2ccc(C)cc2)nc2ccccc21	-6	0	4	-1	-16	.	.

Assay outcomes as filed in PubChem BioAssay.
